Screens: PubChem BioAssay, several laboratories
Hits are enriched below; roughly 2% of the tested compounds scored in any of these assays.
697 NFkB inh: inhibitors of the PMA/ionomycin-induced NF-kB reporter in 697 B cells. AID 435022. inhibition, % at 4 µM. hit rate 0.33% among 330,000. 697 B-cell NF-kB luciferase reporter, 16 h; in the data active means inhibition above about 35%
Shn3 inh set2: reduces Shn3 3'UTR luciferase signal in osteoblasts; Clone20 osteoblast Shn3 3'UTR firefly luciferase, 24 h; inhibition, % at 12.5 µM; hit rate 0.52% among 360,000; AID 588674;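 active means mean inhibition of at least 75% with every replicate also reaching 75%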;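 further: 0% = median of neutral control wells and 100% = pilot-screen positive control compound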
Calb FLC: affects C. albicans growth with fluconazole | hit rate 0.57% among 300,000 | AID 1979 | C. albicans CaCi-2 (fluconazole-resistant clinical isolate) + fluconazole, Alamar Blue growth, 48 h | growth inhibition, % (concentration not given with the values);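 active means growth inhibition above about 58% in most replicates, limit read from the data, passing the limit was not always enough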;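 further: all wells also contain fluconazole at 8 µg/ml as a sub-toxic cotreatment; 0% = median of DMSO wells and 100% = median of geldanamycin control wells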
Jurkat NFkB inh: inhibitors of the PMA/ionomycin-induced NF-kB reporter in Jurkat cells; inhibition, % at 4 µM; PMA/ionomycin-induced NF-kB luciferase reporter, luminescence; AID 435003; hit rate 0.53% among 330,000; in the data active means inhibition above about 50%
Beta cell apopt: blocks beta cell apoptosis; INS-1E cytokine-induced death, ATP luminescence, 48 h; percent of positive-control rescue, neutral wells zero; protection from apoptosis, % (no concentration beside the values); hit rate 0.8% among 300,000; AID 435005;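 active means Every replicate reaches about 75%, or at least half do and their mean reaches it too, limit read from the data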;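 further: 0% = cytokine-treated negative control wells and 100% = positive control rescue; higher means more ATP so stronger rescue from cytokine killing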
Jurkat NFkB conf: inhibitors of the PMA/ionomycin-induced NF-kB reporter in Jurkat cells, retest. shares compounds with Jurkat NFkB inh. Jurkat NF-kB luciferase, 16 h. inhibition, % at 4 µM. hit rate 27% among 2,700. AID 435020;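 active means inhibition reaching about 45% at 4 µM in either replicate, limit read from the data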;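 further: plate controls were PMA/ionomycin stimulated DMSO wells for no effect and unstimulated DMSO wells for full effect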
697 NFkB conf: inhibitors of the PMA/ionomycin-induced NF-kB reporter in 697 B cells, retest; shares compounds with 697 NFkB inh; 697 B-cell NF-kB luciferase, 16 h; inhibition, % at 4 µM; hit rate 35% among 2,000; in the data active means inhibition mostly above about 28%, no sharp cut-off; inactive means mostly below about 22%
* hit, by the source's call; i = inactive; . = no result shown.

SMILES	697 NFkB inh	Shn3 inh set2	Calb FLC	Jurkat NFkB inh	Beta cell apopt	Jurkat NFkB conf	697 NFkB conf
O=C(/C=C/Nc1ccccc1)c1ccc(Cl)cc1Cl	-251.0	-110.8	-49.5	-185.8	3.1	-104.5	-211.4
COc1ccc(-n2c(-c3ccc(Br)cc3)n[nH]c2=S)cc1	7.6	3.2	20.7	-8.7	0.1	.	.
COc1ccc(N=C2C(=Nc3ccc(OC)cc3)N(c3ccccc3)C(=S)N2C(=O)c2ccc(Cl)cc2)cc1	-0.9	-14.0	-21.8	-25.7	7.1	.	.
CC(C)Nc1ncnc2c1cnn2-c1ccc(Cl)cc1	-422.1	-8.0	27.9	-202.3	.	-184.2	-446.1
Cc1ccc(-c2ccc(SCC(=O)N3CCc4ccccc43)nn2)cc1	-36.9	.	-14.6	27.7	-0.2	.	.
CSc1ccccc1-c1nnc(-c2ccccc2)o1	-172.6	.	-2.1	-158.6	3.6	-85.3	.
CCCCN(C=O)c1c(CC)nc2ccc(C(=O)NCc3ccc4c(c3)OCO4)cn12	.	5.5	.	.	.	.	.
O=C(Nc1ccc2sccc2c1)c1ccc(Cl)s1	-323.2	-28.7	-3.6	-223.8	7.9	-143.7	-306.2
Cc1nc(CCNC(=O)CC2C(=O)NCCN2CC(C)C)nc2c1CCC2 (stereo unspecified)	-1.6	-6.8	-9.3	-10.0	3.1	.	.
CC(C)CNC(=O)C(=O)NCCC1CCCCN1S(=O)(=O)c1cccs1 (stereo unspecified)	4.2	-6.6	-4.5	4.5	-7.1	.	.
Cc1nc(Nc2cccc(O)c2)c2c3c(sc2n1)CCC3	6.0	-1.4	-8.2	-6.8	-4.2	.	.
Nc1nc(Cl)nc2c1ncn2[C@H]1C[C@H](O)[C@@H](CO)O1	57.1*	87.8*	.	64.5*	31.4	41.0	68.2*
CCOC(=O)C1CCN(C(=O)c2ccccc2NC(=O)c2ccc(Br)cc2)CC1	16.5	-14.5	0.7	-5.2	2.0	.	.
CCOc1ccc2nc(C)cc(Nc3cccc([N+](=O)[O-])c3)c2c1	7.3	8.4	-5.0	76.9*	3.7	33.8	.
CC(C)C(=O)Nc1ccc2nn(-c3ccccc3)nc2c1	-356.5	-65.2	1.5	-255.4	0.0	-165.8	-329.3
O=C(c1cn(-c2ccccc2)nc1-c1ccc(Br)cc1)N1CCOCC1	8.0	4.5	1.2	5.2	-0.2	.	.
O=C(/C=C\Nc1cccc(F)c1)c1ccc2c(c1)OCO2	-411.0	11.4	-25.6	-170.9	-16.2	-141.6	-228.4
O=C(NCc1ccco1)C1CC(c2ccc(Cl)c(Cl)c2)=NO1 (stereo unspecified)	2.6	-7.2	3.0	51.9*	6.4	15.4	.
O=C1NC(Cc2ccc(O)cc2)c2nc3ccc(F)cc3c(=O)n2-c2cc(Cl)ccc21 (stereo unspecified)	.	1.5	.	.	.	.	.
COc1ccc(C(=O)NC(=O)NC2(C(Cl)(Cl)Cl)OCCO2)cc1	-273.7	-59.1	9.4	-276.6	-0.1	-154.7	-316.0
CCOc1ccc(S(=O)(=O)NCc2ccncc2)cc1	99.7*	89.5*	10.9	71.7*	115.6*	69.8*	93.3*
Cc1ccc2nc(-c3ccc(NC(=O)CCN4C(=O)c5ccccc5C4=O)cc3)sc2c1	-260.0	21.8	-7.6	-187.4	0.7	-171.1	-191.5
CCNC(=S)Nc1ccc2c(c1)c(=O)n(C)n2-c1ccc(C(C)(C)C)cc1	.	3.0	.	.	.	.	.
C=CS(=O)(=O)N(Cc1ccccc1)[C@H](CO)CC(C)C	.	0.9	.	.	.	.	.
CCn1cc(C2=NC(C(C)C)CO2)c2ccccc21 (stereo unspecified)	-2.4	-19.4	-2.4	-15.8	1.0	.	.
COc1ccccc1N(Cc1ccccc1)S(=O)(=O)c1cccc(C(=O)Nc2ccccn2)c1	-324.5	19.1	0.9	-7.4	5.2	.	-190.2
CC(C)(C)c1cc(C(=O)NN)n(Cc2ccc(F)cc2)n1	-3.8	-2.1	-6.8	-14.8	-3.2	.	.
CCOC(=O)/C(=C/C=C1\Sc2cc(C)c(C)cc2N1CC)C(C)=O	.	50.6	7.6	.	.	.	.
CC1=NOC(=O)/C1=C\c1ccc(-c2cccc(Cl)c2)o1	20.5	81.5	-2.1	21.2	-13.0	.	.
COc1ccc(Cl)cc1Nc1cc(C)nc2ccccc12	-29.0	1.0	-10.1	54.1*	9.6	22.6	.
